Experimental data taken from ChEMBL document CHEMBL4513146, “CO-ADD screening of Karazin Kharkiv National University (Ukraine) compounds”.
Measured potencies and affinities stand elsewhere.

What was measured:
Klebsiella pneumoniae = details: Concentration 32 ug.mL-1;; ASSAY_TEST Inhibition of Bacterial Growth; detection method Absorption (OD600); MEDIA CAMHB; plate type 384well; NBS; CORNING #3640; time 18 hr
Candida albicans = details: Concentration 32 ug.mL-1; ASSAY_TEST Inhibition of Fungal Growth; detection method Absorption (OD530)
Cryptococcus neoformans = details: Concentration 32 ug.mL-1; ASSAY_TEST Inhibition of Fungal Growth; detection method Resazurin; Absorption (OD600-OD570); plate type 384well; NBS; CORNING #3640

Structure (SMILES) | Inhibition (Klebsiella pneumoniae) | Inhibition (Candida albicans) | Inhibition (Cryptococcus neoformans)
Cc1ccc(-c2ccc3nn(Cc4ccc(Cl)cc4)c(=O)n3n2)cc1C | 5.62% | 5.2% | -10.05%
COc1ccc(-c2cc3c4nnc(SCC(=O)Nc5cccc(C)c5C)n4ccn3n2)cc1 | 2.16% | 3.48% | -22.8%
O=C(CSc1nnc2c(=O)n(-c3ccc(F)c(F)c3)ccn12)c1ccccc1Cl | 10.86% | 3.43% | -7.06%
O=C(Cn1nc2n(Cc3ccccc3)c(=O)c3ccccc3n2c1=O)Nc1ccc2c(c1)OCO2 | 2.83% | 0.36% | -11.06%
Cc1ccc(NC(=O)Cn2nc3ccc(SC(C)C)nn3c2=O)c(C)c1 | 11.09% | 2.8% | -5.46%
Cc1ccc(-c2cc3c4nn(CC(=O)Nc5ccc(Br)cc5)c(=O)n4ccn3n2)cc1C | -3.52% | 9.45% | -8.46%
CCc1nnc2ccc(S(=O)(=O)N(Cc3ccc(OC)cc3)c3cccc(F)c3)cn12 | 4.14% | 4.82% | -8.59%
CC(C)c1nnc2c(=O)n(CC(=O)Nc3ccc(Br)cc3)c3ccccc3n12 | 14.25% | 2.31% | -6.21%
Cc1ccc(C)c(NC(=O)Cn2nc3c(SCc4ccc(Cl)cc4)nccn3c2=O)c1 | 13.13% | 3.07% | -22.73%
Cc1ccc(-c2ccc3nn(CC(=O)Nc4c(C)cccc4C)c(=O)n3n2)cc1C | -0.65% | -0.71% | -7.01%
